Screens as filed in PubChem BioAssay.
HCMV antiviral – qHTS Assay for inhibitors of the human cytomegalovirus (HCMV). HFF cells, HCMV-luciferase reporter, 72 h; hits give low values. activity change, negative = inhibition, % at 57.5 µM. 4.5% of 410,000 active; in the data active = activity change below about -60%; inconclusive = no clear call, values can overlap the other calls; inactive = above about -39%
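Steps: HFFs plated, 16 h 37C; compounds added; HCMV-luciferase added to MOI 1 PFU/cell; 72 h 37C; OneGlo reagent, 5 min room temperature; luminescence read, normalized to controls.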
Vaccinia mCherry – qHTS for Stage-Specific Inhibitors of Vaccinia Orthopoxvirus: mCherry Reporter Primary qHTS | 0.63% of 310,000 active | Potency, µM (doses to about 36.5 µM), hits mostly inhibitors | AID 720579, 2013 | Vaccinia virus mCherry reporter infection, fluorescence; calls by dose curve; tested in A549 cells; note: nearly all actives have a fitted effect of over 35% in size
Sm TGR inh – qHTS Assay for the Inhibitors of Schistosoma Mansoni Peroxiredoxins; 3% of 360,000 active; AID 485364, 2010; Schistosoma mansoni thioredoxin glutathione reductase (TGR), Q962Y6; Potency, µM (series often up to 114 µM), hits mostly inhibitors; purified TGR, DTNB reduction, TNB absorbance 405 nm; note: nearly all actives have a fitted effect of over 60% in size
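First, TGR (20 nM dispensed) and NADPH were mixed with compound. Second, a 15 min room-temperature incubation followed. Third, further NADPH and then DTNB were added to start the reaction. Finally, TNB absorbance was monitored kinetically.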
HCV inh – qHTS Assay for Inhibitors of Hepatitis C Virus (HCV); Huh7.5.1 HCVcc-Cre infection, luciferase reporter, 44 h; Potency, µM (series often up to 41.8 µM), hits mostly inhibitors; 3.4% of 340,000 active; AID 651820, 2012
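Seed cells (1,000/well) for 4 h; treat with compound and infect with HCVcc-Cre, moi about 0.5. Incubate 44 h, then detect luciferase activity.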
FMDV antiviral – High Throughput Screening for Foot and Mouth Disease Virus Antivirals; FMDV antiviral cell-based qHTS; Potency, µM (doses to about 57.9 µM), most hits filed as inhibitors; 1.2% of 410,000 active; calls by dose curve; tested in HEK293T cells; note: read-out not given here; nearly all actives have a fitted effect of over 45% in size
Vaccinia Venus – qHTS for Stage-Specific Inhibitors of Vaccinia Orthopoxvirus: Venus Reporter Primary qHTS | Potency, µM (titrated, usually from 36.5 µM), hits mostly inhibitors | 0.46% of 330,000 active | Vaccinia virus Venus reporter expression, fluorescence | AID 720580, 2013; calls by dose curve; tested in A549 cells; note: nearly all actives have a fitted effect of over 30% in size
Hits are given with their value; - = inactive; ? = inconclusive; . = no result shown; [ ] = remark or other dose. Sampled rows, rich in hits. Any-hit rate of the full collection: about 9.3%. Unless noted, calls come from the whole dose curve; as a rule, active = well fitted curve in the direction sought with a large enough effect; inconclusive = small, poorly fitted or top-dose-only effect, or another doubt; inactive = no such curve, though single readings can be large; an effect the other way counts as inactive or inconclusive.

SMILES	HCMV antiviral	Vaccinia mCherry	Sm TGR inh	HCV inh	FMDV antiviral	Vaccinia Venus
COc1ccc(CC(=O)Nc2sc3c(c2C(=O)Nc2cccc(C)c2)CCCCC3)cc1	-	-[7.34 µM]	-	.	-	-[7.34 µM]
O=C(Cc1ccccc1)N/N=C/c1ccc2c(c1)OCO2	-	-	-	-	-	-
CCOC(=O)c1cnc2c(C)c(Cl)ccc2c1NCCCN1CCOCC1	-	.	-	-	-	.
CCc1ccc(CNC(=O)Cn2c(-c3cccs3)cc3cc(F)ccc32)cc1	-65	-	-	.	-	-
COC(=O)c1ccc(CC(=O)c2c(C)cc(O)cc2O)o1	?	-	22µM	-	-	-
CCc1ccc(NC(=O)c2cc(C(C)=O)n3ccccc23)cc1	-	-	-	.	-	-
CCSc1cc(C2C(C#N)=C(N)OC(C)=C2C(=O)OC)c(C)o1 (stereo not given)	-	-	25µM	-	-	-
CCOC(=O)c1nnc(-c2cccs2)nc1Oc1ccccc1C(=O)OC	-	-	?	-	?	-
Cc1ccc(S(=O)(=O)N(C)C[C@H]2OCc3cnnn3CCCC(=O)N([C@H](C)CO)C[C@H]2C)cc1	-	-	.	.	-	-
CS(=O)(=O)c1ccc(C(=O)OCC(=O)NC(=O)NC2CCCCC2)cc1[N+](=O)[O-]	.	-	.	.	.	-
CCCCC[C@H](O)/C=C/[C@@H]1[C@@H](CC(=O)CCCCC(=O)O)[C@@H](O)C[C@H]1O	.	-[3.33 µM]	.	.	-[6.7 µM]	-[3.33 µM]
Nc1sccc1C(=O)c1ccccc1	-	-	20µM	-	-	-
Cc1ccnc2nc(C(=O)OCC(=O)Nc3ccc([N+](=O)[O-])cc3Br)nn12	?	-	-	-	-	-
Cc1ccc(CS(=O)(=O)CCC(=O)NCCc2ccccc2)cc1	-	-	-	5.62µM	-	-
Cc1ccccc1OCc1nnc(SCc2cc(=O)c3cc(F)ccc3[nH]2)n1C	-62	-	-	.	?	-
CC(C)c1ccc(NC(=O)c2csnn2)cc1	-	.	-	14µM	-	.
COc1ccccc1C(=O)Nc1ccc2c(c1)nc1n2CCN(C2CCCCC2)C1	-	.	25µM	?	?	.
CC1CCCCN1S(=O)(=O)c1ccc(C(=O)Nc2nnc(-c3ccco3)o2)cc1 (stereo not given)	-70	?	-	?	-	?
CC(=O)c1sc(NC(=O)CCS(=O)(=O)c2ccc(F)cc2)nc1C	-	-	.	.	-	?
Oc1ccc2c(c1)OCC1(O)Cc3cc(O)c(O)cc3C21 (stereo not given)	-	-	.	25µM	-	-
Cc1cccc2c(SCC(N)=O)nc(-c3ccccc3)nc12	-	.	-	7.1µM	-	.
O=C(NNC(=S)Nc1ccc(C(=O)O)c(O)c1)c1ccncc1	-	?	.	-	12.6µM	-
O=C(NNC(=S)Nc1ccccc1)c1ccncc1	-	-	-	-	-	-
Cc1cc(C)cc(NC(=O)Cn2c(=O)n(CCC(C)C)c(=O)c3cccnc32)c1	-	?	-	.	-	-
O=C(CCNc1cccc(F)c1)c1cc2ccccc2o1	?	?	0.35µM	-	-	-
SMILES	HCMV antiviral	Vaccinia mCherry	Sm TGR inh	HCV inh	FMDV antiviral	Vaccinia Venus
Cc1ccccc1OCc1n[nH]c(=S)n1-c1cccc(Cl)c1	-	.	-	-	-	.
CC1CCN(S(=O)(=O)c2cn(CC(=O)Nc3ccc(F)c(Cl)c3)c(=O)c3ccccc23)CC1	-63	-	-	.	-	-
COc1ccc([N+](=O)[O-])cc1NC1CCCCC1	-	.	-	11µM	-	.
Cc1ccc(CCC(=O)NCc2ccccc2)o1	-	-	35µM	-	-	-
CCc1nc2ccccc2n1CCC(=O)O	-	-	-	-	.	-
C=CCOC(=O)/C=C/C(=O)NC(N)=O	-	-	1.26µM	-	-	-
Oc1ccc2cc(Br)ccc2c1CN1CCCC1	-	-	32µM	-	-	-
O=c1cc(-c2ccccc2Cl)oc2cc(O)cc(O)c12	-	-	-	-[8.37 µM]	-	-
CCOP(=O)(OCC)/C(=N/OC(=O)c1ccc(Cl)cc1Cl)C(N)=O	-	-	6.3µM	-	-	-
CCOc1ccc(-n2c(SCc3cc(=O)oc4cc(C)ccc34)nnc2-c2cccnc2)cc1	-65	-	-	?	-	-
CCCCOc1ccc(S(=O)(=O)Nc2ccc(NC(C)=O)cc2)cc1	?	.	-	8.9µM	-	.
NC(=S)N/N=C1\CCOc2ccc(Cl)cc21	-104	.	-	?	-	.
Cn1ccsc1=NC(=O)c1ccc(S(C)(=O)=O)c([N+](=O)[O-])c1	-	-	-	10µM	?	-
COc1cc(NC(=O)Cn2cc(S(=O)(=O)N3CCC(C)CC3)c3ccccc3c2=O)cc(OC)c1OC	-	-	-	.	-	-
Cc1ccc(CNC(=O)CCn2cc(-c3ccc(C)cc3)nc2CCN)cc1	-	?	-	-	-	-
Cc1ccc2[nH]c(CSc3nnc(COc4ccccc4C)n3C)cc(=O)c2c1	-	-	-	.	?	-
COc1ccc(S(=O)(=O)N2CCC[C@H]2C(=O)N2CCC[C@H]2C(=O)N[C@H](C)c2ccccc2)cc1C	-	-	.	.	-	-
CCC(C)CCN1C(N(C)C)=NC[C@@H]1Cc1ccccc1 (stereo not given in full)	-67	-	-	-	-	-
C=CC[n+]1ccn(-c2nc3ccccc3nc2[N-]S(=O)(=O)c2cccs2)c1	-	-	-	-	-	-
Cc1ccc(NS(=O)(=O)c2ccc3c(c2)NC(=O)C(C)C(=O)N3)cc1C (stereo not given)	-	-	-	-	-	-
CCOc1ccc(CCNC(=O)CCS(=O)(=O)c2ccc(Br)cc2)cc1OCC	-	.	-	-	-	.
O=C(Cc1ccc(F)cc1)OCC(=O)c1cc2ccccc2o1	-	-[1.46 µM]	-	-	-	-
O=Cc1ccc(B(O)O)cc1	.	-	.	.	.	-
CC(C)C[C@H]1CN=C(Nc2ccccc2)N1CC1CCC(C(C)(C)C)CC1 (stereo not given in full)	.	28.2µM	-	11.2µM	?	?
O=S(=O)(NCCc1csc2nc(-c3ccccc3)nn12)c1cccs1	-	-	-	.	-	-
Cc1ccc(S(=O)(=O)N2CCOCC2)cc1C(=O)NCC1CCCO1 (stereo not given)	-	-	-	-	-	-
O=C(CSc1n[nH]c(=O)[nH]c1=O)c1ccccc1[N+](=O)[O-]	-	?	44.7µM	-	-	-
O=C(CCS(=O)(=O)c1ccccc1)Nc1nc2c(s1)COc1ccccc1-2	-	-	32µM	-	?	-
